Laboratory results published in PubChem BioAssay.
The source made the active and inactive calls.

Key:
[1] = optical density shifts of acrAB sulA E. coli – strain DRC41, OD650, 48 h, E. coli filamentation inducer project, primary screen (AID 1152); settings: higher = more signal, called active from +8 up or from −8 down;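 further: E. coli MC1000 strain DRC41 lacking acrAB efflux pump and sulA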
[2] = probe aLefty1 binding on compound microarray – biochemical, small-molecule microarray, 635/667 nm fluorescence, primary screen (AID 1153); settings: higher = more signal;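 further: score merges spot fluorescence with signal-to-noise ratio from the scanned slide images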
[3] = plasmodial surface anion channel blockers, osmotic lysis – cell-based, P. falciparum Indochina, OD700, 1 h, primary screen (AID 1154); settings: P. falciparum Indochina infected RBC osmotic lysis, higher = more signal, called active from +8 up or from −8 down
[4] = plasmodial surface anion channel blockers, osmotic lysis – cell-based, P. falciparum Indochina, OD700, 2 h, primary screen (AID 1155);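 further: lysis reports solute entry through the parasite surface anion channel PSAC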; settings: P. falciparum Indochina infected erythrocytes, higher = more signal, called active from +8 up or from −8 down
[5] = changes in parasitized red cell lysis, either direction – P. falciparum Indochina, OD700, 3 h, PSAC antagonist project, primary screen (AID 1156); settings: P. falciparum-infected erythrocytes, osmotic lysis, higher = more signal, called active from +8 up or from −8 down
[6] = plasmodial surface anion channel blockers, osmotic lysis – cell-based, P. falciparum Indochina, OD700, 18 h, primary screen (AID 1157); settings: P. falciparum Indochina infected erythrocytes, osmotic lysis OD700, 18 h; higher = more signal, called active from +8 up or from −8 down
[7] = S6 kinase pathway phospho-S6 level changes – cell-based, A549, cytoblot, luminescence, serum-stimulated, primary screen (AID 1158); settings: 5 h, higher = more signal;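 further: serum-stimulated A549 lung adenocarcinoma cells; signal is phosphorylated S6 detected by cytoblot immunostaining with HRP secondary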
[8] = biological target: NADPH oxidase 2 (Homo sapiens) (UniProt P04839); assay: compounds shifting NOX2 Amplex Red fluorescence – cell-based, HEK293-NOX2, PMA-stimulated, NOX inhibitor project, primary screen (AID 1159); settings: 45 min, higher = more signal, called active from +8 up or from −8 down; further: test concentration not given here
[9] = biological target: NADPH oxidase 4 (Homo sapiens) (UniProt Q9NPH5); assay: compounds shifting NOX4 Amplex Red fluorescence – cell-based, HEK293-NOX4, tetracycline-induced, NOX inhibitor project, primary screen (AID 1160); settings: HEK293-NOX4, Amplex Red H2O2 fluorescence, 45 min; higher = more signal, called active from +8 up or from −8 down
[10] = biological target: NADPH oxidase 5 (Homo sapiens) (UniProt Q96PH1); assay: compounds shifting NOX5 Amplex Red fluorescence – cell-based, HEK293-NOX5, NOX inhibitor project, primary screen (AID 1161); settings: HEK293-NOX5, ionomycin, 45 min, higher = more signal
[11] = compound effects on lung adenocarcinoma cell viability – A549, calcein-AM fluorescence, 48 h, basal, profiling panel (AID 1162); settings: higher = more signal; further: test concentration not given here
[12] = compound effects on differentiated 3T3-L1 adipocyte viability – cell-based, 3T3-L1 adipocytes, calcein-AM fluorescence, 48 h, basal, profiling panel (AID 1163); settings: 3T3-L1 adipocytes viability, higher = more signal; further: test concentration not given here
[13] = compound effects on hepatocellular carcinoma cell viability – HepG2, calcein-AM fluorescence, 48 h, basal, profiling panel (AID 1164); settings: higher = more signal; further: test concentration not given here
[14] = compound effects on multiple myeloma cell viability – MM1S, calcein-AM fluorescence, 48 h, basal, profiling panel (AID 1165); settings: higher = more signal;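 further: viability of MM1S multiple myeloma cells under basal unstimulated conditions; test concentration not given here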
[15] = calcein-AM signal in unstimulated myeloma cells – cell-based, calcein-AM fluorescence, 48 h, PK04 Diversity Set, profiling panel (AID 1166); settings: RPMI8226 myeloma viability, higher = more signal;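 further: cells grown under basal conditions without added stimulus; test concentration not given here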
[16] = JC-1 mitochondrial signal, unstimulated HepG2 cells – cell-based, JC-1 fluorescence, 24 h, 100 nL compound, profiling panel (AID 1167); settings: HepG2 mitochondrial potential, higher = more signal; further: test concentration not given here
[17] = JC-1 mitochondrial signal, unstimulated adipocytes – cell-based, JC-1 fluorescence, 3T3-L1 adipocytes, 24 h, 100 nL compound, profiling panel (AID 1168); settings: JC-1 mitochondrial fluorescence, higher = more signal, called active from +8 up or from −8 down; further: test concentration not given here
[18] = JC-1 mitochondrial signal, unstimulated myeloma cells – cell-based, JC-1 fluorescence, RPMI8226, 24 h, 100 nL compound, profiling panel (AID 1169); settings: JC-1 mitochondrial potential fluorescence, higher = more signal; further: test concentration not given here
[19] = JC-1 mitochondrial signal, unstimulated MM1S myeloma – cell-based, JC-1 fluorescence, 24 h, 100 nL compound, profiling panel (AID 1170); settings: MM1S mitochondrial potential, higher = more signal; further: test concentration not given here
[20] = resazurin metabolic signal in A549 cells – cell-based, resazurin fluorescence, 24 h, PK04 Diversity Set, profiling panel (AID 1171); settings: A549 viability, higher = more signal, called active from +8 up or from −8 down; further: test concentration not given here

Sequence of NADPH oxidase 2 (Homo sapiens) (P04839 whole entry, looked up): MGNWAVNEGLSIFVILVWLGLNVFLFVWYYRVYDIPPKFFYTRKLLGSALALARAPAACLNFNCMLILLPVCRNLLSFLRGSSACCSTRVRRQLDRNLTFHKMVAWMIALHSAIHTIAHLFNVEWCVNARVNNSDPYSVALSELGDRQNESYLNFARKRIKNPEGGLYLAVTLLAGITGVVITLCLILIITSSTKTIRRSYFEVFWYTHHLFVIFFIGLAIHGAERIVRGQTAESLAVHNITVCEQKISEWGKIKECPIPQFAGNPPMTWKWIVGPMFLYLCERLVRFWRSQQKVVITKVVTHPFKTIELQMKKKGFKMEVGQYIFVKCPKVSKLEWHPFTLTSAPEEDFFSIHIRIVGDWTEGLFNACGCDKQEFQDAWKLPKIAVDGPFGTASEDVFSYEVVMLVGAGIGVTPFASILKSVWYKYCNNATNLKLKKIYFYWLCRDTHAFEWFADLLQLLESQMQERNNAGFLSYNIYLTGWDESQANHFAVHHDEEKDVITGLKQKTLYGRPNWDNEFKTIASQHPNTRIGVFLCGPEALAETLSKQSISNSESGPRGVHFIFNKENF
Sequence of NADPH oxidase 5 (Homo sapiens) (Q96PH1 whole entry, looked up): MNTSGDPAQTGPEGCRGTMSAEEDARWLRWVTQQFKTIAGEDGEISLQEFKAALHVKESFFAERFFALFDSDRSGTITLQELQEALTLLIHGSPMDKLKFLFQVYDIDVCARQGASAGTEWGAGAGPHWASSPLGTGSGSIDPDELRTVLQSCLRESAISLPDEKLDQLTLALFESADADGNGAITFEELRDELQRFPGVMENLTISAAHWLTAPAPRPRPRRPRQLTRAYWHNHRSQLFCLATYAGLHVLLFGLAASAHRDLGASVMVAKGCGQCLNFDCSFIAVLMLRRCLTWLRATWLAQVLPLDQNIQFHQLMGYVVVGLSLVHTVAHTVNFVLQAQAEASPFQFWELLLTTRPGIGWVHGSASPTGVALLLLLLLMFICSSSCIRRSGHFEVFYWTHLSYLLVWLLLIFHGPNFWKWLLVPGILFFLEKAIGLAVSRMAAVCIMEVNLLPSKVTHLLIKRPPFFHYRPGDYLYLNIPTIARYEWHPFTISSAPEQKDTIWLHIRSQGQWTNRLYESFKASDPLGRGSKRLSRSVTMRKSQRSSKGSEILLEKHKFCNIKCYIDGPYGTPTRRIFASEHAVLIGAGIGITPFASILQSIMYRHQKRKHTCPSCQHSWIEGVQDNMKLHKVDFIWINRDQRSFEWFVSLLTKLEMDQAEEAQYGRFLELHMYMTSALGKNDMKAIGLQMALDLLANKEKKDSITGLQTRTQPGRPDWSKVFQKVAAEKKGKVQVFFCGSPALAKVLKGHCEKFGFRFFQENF
Sequence of NADPH oxidase 4 (Homo sapiens) (Q9NPH5 whole entry, looked up): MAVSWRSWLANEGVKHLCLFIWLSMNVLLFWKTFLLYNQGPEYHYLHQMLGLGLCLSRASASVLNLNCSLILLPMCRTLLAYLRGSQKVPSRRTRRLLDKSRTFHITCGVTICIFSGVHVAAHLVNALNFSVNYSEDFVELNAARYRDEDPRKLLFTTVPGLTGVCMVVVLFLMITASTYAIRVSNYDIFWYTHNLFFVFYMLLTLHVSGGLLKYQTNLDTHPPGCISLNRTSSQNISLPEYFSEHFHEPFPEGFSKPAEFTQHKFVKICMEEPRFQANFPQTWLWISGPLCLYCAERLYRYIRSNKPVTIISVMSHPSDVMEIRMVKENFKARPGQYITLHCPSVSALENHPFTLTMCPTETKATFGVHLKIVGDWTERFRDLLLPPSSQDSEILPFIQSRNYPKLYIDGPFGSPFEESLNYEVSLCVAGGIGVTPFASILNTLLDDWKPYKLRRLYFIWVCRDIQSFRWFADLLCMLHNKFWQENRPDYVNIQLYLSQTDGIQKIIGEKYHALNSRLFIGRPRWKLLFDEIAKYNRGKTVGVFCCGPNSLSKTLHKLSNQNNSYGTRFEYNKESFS

| Structure (SMILES) | z-score [1] | composite z-score [2] | z-score [3] | z-score [4] | z-score [5] | z-score [6] | z-score [7] | z-score [8] | z-score [9] | z-score [10] | z-score [11] | z-score [12] | z-score [13] | z-score [14] | z-score [15] | z-score [16] | z-score [17] | z-score [18] | z-score [19] | z-score [20] |
| --- | --- | --- | --- | --- | --- | --- | --- | --- | --- | --- | --- | --- | --- | --- | --- | --- | --- | --- | --- | --- |
| O=C1c2ccccc2[C@@]2(Cc3ccccc3N(C3CC3)C2=O)[C@H](c2ccc(CO)cc2)N1Cc1ccccc1C(F)(F)F | -0.262 (inactive) | 0.566 | 0.949 (inactive) | -0.28 (inactive) | -0.31 (inactive) | -1.41 (inactive) | 1.01 | 0.136 (inactive) | -1.4 (inactive) | -0.129 | 0.238 | 0.4 | -0.772 | 0.306 | -0.522 | 1.13 | -0.474 (inactive) | 0.84 | -1.56 | 0.164 (inactive) |
| C=C(/C(=C/C[C@@H](OC(=O)c1ccncc1)c1ccc(OCCO)cc1)c1cnc2ccccc2c1)C(C)C | 1.13 (inactive) | -0.0199 | 12.8 (active) | 4.25 (inactive) | -1.77 (inactive) | -0.0139 (inactive) | 0.13 | -2.73 (inactive) | -0.648 (inactive) | -3.24 | 0.476 | 0.443 | -0.477 | -1.78 | 0.448 | 2.2 | -0.883 (inactive) | -0.736 | -0.48 | -0.464 (inactive) |
| COC(=O)C1=C(C)[C@@H](O)[C@@H](C)[C@H](c2c(OC)c(OC)c(C)c(OC)c2OC)O1 | -0.472 (inactive) | -0.356 | 0.211 (inactive) | 0.589 (inactive) | 0.336 (inactive) | 0.1 (inactive) | -0.468 | -0.101 (inactive) | -0.0181 (inactive) | 0.536 | -0.501 | -0.63 | 0.287 | 0.631 | -0.976 | -0.206 | 0.657 (inactive) | 0.267 | -0.722 | -0.345 (inactive) |
| CCCCCN1CC=CC23O[C@@H]4C=CCOC(=O)[C@@H]4[C@H]2C(=O)N(CCCCCCO)[C@@H]3C1=O (stereo not given in full) | 0.191 (inactive) | -0.103 | 2.04 (inactive) | -0.0969 (inactive) | 0.748 (inactive) | 0.187 (inactive) | 0.0374 | 1.24 (inactive) | -0.482 (inactive) | 1.73 | -0.262 | -0.0159 | 0.63 | 1.04 | -0.534 | -0.429 | -0.574 (inactive) | -0.343 | -0.414 | 0.444 (inactive) |
| CO[C@@H]1COC(=O)CC=C[C@@H](C)[C@@H]2C=C[C@@H](O)[C@@H](COC(=O)CC=C[C@H]1C)O2 | 0.301 (inactive) | -0.012 | 0.118 (inactive) | -1.35 (inactive) | -1.66 (inactive) | -1.73 (inactive) | 0.805 | -0.0926 (inactive) | 0.492 (inactive) | 0.957 | 0.852 | 0.572 | 1.4 | 0.349 | 1.01 | 1.33 | 0.95 (inactive) | -1.01 | 1.48 | -0.299 (inactive) |
| CC1CC/C=C\[C@H]2OC34C=CCN(Cn5nnc6ccccc65)C(=O)[C@H]3N(CCO)C(=O)[C@@H]4C2C(=O)O1 (stereo not given in full) | 2.49 (inactive) | -0.155 | 2.87 (inactive) | 0.218 (inactive) | -1.23 (inactive) | -0.752 (inactive) | 1.03 | 1.44 (inactive) | 0.285 (inactive) | 2.67 | -0.338 | 1.11 | -0.447 | 0.0362 | 0.134 | -0.153 | -0.798 (inactive) | 0.691 | 0.206 | 0.676 (inactive) |
| NC(=O)NCC#Cc1ccc2c(c1)[C@]1(C(=O)N2)[C@H](c2ccc(O)cc2)N2[C@H](c3ccccc3)[C@H](c3ccccc3)OC(=O)[C@H]2[C@@H]1C(=O)N1CCCCCCC1 | -0.403 (inactive) | 2.04 | 0.578 (inactive) | -0.175 (inactive) | 0.35 (inactive) | 0.197 (inactive) | 0.0459 | 1.71 (inactive) | 0.802 (inactive) | 1.2 | 1.21 | 0.139 | 1.23 | 0.561 | 0.597 | -1.08 | 1.04 (inactive) | -0.578 | -0.413 | -0.118 (inactive) |
| CCN1C(=O)[C@H]2[C@H]3[C@H](O)[C@H](O)CC(=NOC(C)CN4CCCCc5nc(C)c(C)cc54)[C@@H]3CC[C@H]2C1=O (stereo not given in full) | 0.803 (inactive) | -0.106 | 0.29 (inactive) | 0.15 (inactive) | 0.363 (inactive) | 0.317 (inactive) | -0.518 | -0.588 (inactive) | -0.245 (inactive) | -0.239 | -0.421 | 0.111 | 0.503 | 0.0768 | 0.173 | -0.214 | -1.21 (inactive) | -0.232 | -0.0499 | -0.378 (inactive) |
| CCOC(=O)[C@H](Cc1ccccc1)NC(=O)CCC1CC(OC(=O)NCc2ccc3c(c2)OCO3)CC2(CCCC(COC(=O)NCC3CCCCC3)O2)O1 (stereo not given in full) | -0.251 (inactive) | 0.171 | 0.732 (inactive) | 0.45 (inactive) | -0.235 (inactive) | 0.297 (inactive) | 0.236 | 1.51 (inactive) | 0.737 (inactive) | 0.909 | 0.0417 | -0.0963 | -0.264 | -2.06 | -2.09 | 1.84 | -0.0648 (inactive) | -0.00903 | -0.306 | 1.02 (inactive) |
